HT1080NT lethal – kills 2HG-producing HT-1080-NT fibrosarcoma cells. 1.6% of 360,000 active. Potency, µM (top dose mostly 46.1 µM), for inactives: at the top dose activity, negative = less viability, usual class: cytotoxic. HT-1080-NT fibrosarcoma viability, CellTiter-Glo ATP luminescence, 48 h;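 also: NT is the 2HG producing partner of a matched IDH1 knockdown line; 0% = DMSO-treated cells and -100% = media-only wells without cells; nearly all actives have a fitted effect of over 55% in size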
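Compounds were tested in concentration-response format on HT-1080-NT cells for 48 hours at 37 degrees C. Cell viability came from CellTiter-Glo luminescence; curves were classified by r2, response magnitude and activity.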
SW480 rereplic – induces DNA re-replication in SW480 colon adenocarcinoma cells; Potency, µM (series often up to 46.1 µM), for inactives: at the highest dose re-replication activation, actives largely listed as activators; SW480 DNA re-replication, Hoechst DNA content imaging, 48 h; 1.8% of 340,000 active; also: % of control where 0% means no effect; nearly all actives have a fitted effect of over 55% in size
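Compounds, transferred as 23 nL by pin tool, were incubated with cells for 48 hr; DNA content per nucleus was then quantified by Hoechst staining and fluorescence plate imaging.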
KB-V1 MDR tox – kills drug-selected multidrug resistant KB-V1 cells; Potency, µM (series often up to 46.1 µM), most hits filed as cytotoxic; KB-V1 MDR cells viability, CellTiter-Glo, 72 h; 3.4% of 400,000 active; also: % is scaled to controls: 0 for no effect and ±100 for the full control effect; nearly all actives have a fitted effect of over 60% in size
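Luminescent ATP read-out (CellTiter-Glo, 10 min) measures survival of drug-selected KB-V1 MDR cells after 72 h, 37 degrees C compound exposure. Medium: phenol-red-free DMEM, 10% FBS. Values from fitted concentration-response curves.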
MCF10A rerep – induces DNA re-replication in MCF 10a normal breast cells. 2.9% of 350,000 active. MCF 10A DNA re-replication, Hoechst nuclear intensity, 48 h. Potency, µM (top dose mostly 46.1 µM), for the others: at the top dose activity, positive = re-replication, most hits filed as activators; also: % of control where 0% means no effect; nearly all actives have a fitted effect of over 50% in size
HT1080 IDH1KD tx – HT-1080 IDH1 knockdown cell toxicity (counter line) | HT-1080 IDH1 knockdown viability, ATP luminescence, 48 h | 2% of 360,000 active | AID 686971 | Potency, µM (highest dose often 46.1 µM), for inactives: at the top dose activity, negative = toxicity, most hits filed as cytotoxic;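 also: 0% = DMSO wells and -100% = cell-free medium wells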
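IDH1KD HT-1080 cells, 750/well, RPMI + 5% FBS; compound pinned after 2 h settling; 48 h, 37 °C; CellTiter-Glo luminescence; % activity normalised to DMSO and no-cell wells; curves fitted, classed by r2 and efficacy.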
KB-3-1 cytotox – KB-3-1 parental cell cytotoxicity. KB-3-1 viability, CellTiter-Glo ATP luminescence, 72 h. Potency, µM (highest dose often 46.1 µM), most hits filed as cytotoxic. 1.4% of 400,000 active. AID 1347075; also: % is scaled to controls: 0 for no effect and ±100 for the full control effect; nearly all actives have a fitted effect of over 60% in size
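KB-3-1 parental drug-naive adenocarcinoma cells in DMEM/10% FBS, incubated 72 h at 37 C with pin-transferred compounds across a concentration series. Viability by CellTiter-Glo luminescence; concentration-response curves fitted after normalization.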
An asterisk follows results filed as active; i = inactive; ? = inconclusive; · = not tested or not shown; ! = a repeat was not active; [ ] = remark or other dose. A selection: hits, their analogues and other compounds. The true share with any hit is near 7.9%. Calls follow the shape of the dose curve; as a rule, active = well fitted curve in the direction sought with a large enough effect; inconclusive = small, poorly fitted or top-dose-only effect, or another doubt; inactive = no such curve, though single readings can be large; an effect the other way counts as inactive or inconclusive. Potency is read from the fitted curve at half-maximal effect.

SMILES	HT1080NT lethal	SW480 rereplic	KB-V1 MDR tox	MCF10A rerep	HT1080 IDH1KD tx	KB-3-1 cytotox
O=C(NC(=S)Nc1ccc(F)cc1)c1ccc2c(c1)OCCO2	-12%	2%	i	0%	-24%	13µM*
COc1ccc(-c2nc3c(Cl)cc(C(F)(F)F)cn3c2Cc2cccc(F)c2)cc1OC	0%	·	i	·	-4%	i
O=C(NCc1cccc(F)c1)c1cccc(NC(=O)c2nsc3ccccc23)c1	·	·	i	·	·	?
O=C1CCc2cc(S(=O)(=O)Nc3ccc(Cl)c(Cl)c3)ccc2N1	·	·	i	·	·	i
COc1ccc(CNC(=O)CCC(=O)Nc2nnc(CC(C)C)s2)cc1	-5%	2.9µM*	i	0%	3%	i
CS(=O)(=O)c1cccc(C(=O)Nc2ccc(-c3nc4ccccc4[nH]3)cc2)c1	12µM*	15%	i	11%	12µM*	?
O=c1cc(CCl)[nH]c2nc3ccccc3n12	18µM*	18µM*	i	?	?	i
O=C(CN1C(=O)C2(SCC(=O)N2c2ccccc2)c2ccccc21)NCc1ccccc1 (centres undefined)	·	·	?	·	·	i
COc1ccc2c(/C=C/c3cc[n+](C)cc3)c[nH]c2c1	-22%	-1%	?	-14%	-2%	1.8µM*
O=C(CSC(=S)N1CCCC1)N(Cc1nnc(-c2ccccc2Cl)o1)C1CC1	-3%	-5%	4.6µM*	0%	7%	i
Cc1ccc(-n2c(=O)c3c(C)c(C)sc3n(CC(=O)NCc3ccccc3)c2=O)cc1C	·	·	i	·	·	i
CCOC(=O)C1=C(CSc2nc3ccccc3s2)NC(=O)NC1c1ccc(OC)cc1 (centres undefined)	?	-2%	16µM*	5%	?	?
O=C1NC(c2cccc3ccccc23)Nc2ccccc21 (centres undefined)	1.3µM*	?	0.65µM*	0.92µM*	0.73µM*	0.41µM*
CCc1c(O)nc(SCC(=O)Nc2ccc(Cl)cc2)n(-c2ccccc2)c1=O	-11%	·	i	·	0%	i
Cc1ccccc1-c1nc(CNC(=O)NC2CCCCC2)c(C)o1	·	·	i	·	·	i
CCOc1ccc(CCNC(=O)c2ccc(C)c(S(=O)(=O)N3CCOCC3)c2)cc1OCC	-2%	-5%	21µM*	0%	-3%	?
N#Cc1ccc(-c2cccs2)nc1SCc1cccnc1	?	0.73µM*	?	0.41µM*	?	?
CCOc1ccc(S(=O)(=O)NCc2ccccn2)cc1NC(=O)c1ccccc1	2.6µM*	?	6.5µM*	?	3.3µM*	2.3µM*
Cc1cc(=O)[nH]c(NNC(=O)c2ccc(Cl)cc2)n1	2%	·	i	·	1%	i
Cc1ccc(C(=O)c2oc3ccccc3c2NC(=O)c2cc(=O)c3cc(C)ccc3o2)cc1	·	·	i	·	·	?
O=C(Nc1nc(-c2ccccc2)nc2ccccc12)c1ccc(F)cc1	2%	?	i	18µM*	24%	i
O=C(NNc1ncnc2c1cnn2-c1cccc(Cl)c1)c1ccco1	?	21µM*	i	?	-9%	i
NC(N)=Nc1nc(-c2ccccc2)c2cc(F)ccc2n1	21µM*	8%[1.84 µM]	i	?	21µM*	23µM*
COc1ccc(NC(=S)NC(=O)c2ccc3c(c2)OCCO3)cc1	-4%	-7%	i	2%	-3%	i
COc1ccc(OC)c(NC(=O)Cn2ccc3ccccc3c2=O)c1	·	·	i	·	·	?
SMILES	HT1080NT lethal	SW480 rereplic	KB-V1 MDR tox	MCF10A rerep	HT1080 IDH1KD tx	KB-3-1 cytotox
COc1ccc(-c2nc3n(n2)C(c2ccccc2OC)C(C(=O)Nc2cccnc2)=C(C)N3)cc1 (centres undefined)	·	·	i	·	·	i
CCCC(=O)Nc1nn(CCC)c2nc3ccccc3cc12	1%	4%	?	2%	0%	i
COc1ccc(Cl)cc1NC(=O)CN1C(=O)NC(Cc2c[nH]c3ccccc23)C1=O (centres undefined)	-4%	12%	21µM*	4%	-5%	?
CCc1ccc(NC(=S)Nc2cccc3cnccc23)cc1	-5%	6%	21µM*	2%	-3%	?
COc1ccc(CCC(=O)Nc2ccc(S(=O)(=O)N3CCOCC3)cc2)cc1OC	1%	·	i	·	-13%	i
OC[C@@H]1CN(Cc2ccc(-c3ccccc3)cc2)C[C@H](n2cnc3c(NC4CCC4)ncnc32)O1	13µM*	·	?	·	16µM*	?
CCCn1c(=N)c(C(=O)NCc2cccnc2)cc2c(=O)n3ccccc3nc21	·	·	i	·	·	i
COC(=O)C1=C(C)N(Cc2ccc(C)cc2)C(=O)/C1=C\c1cc(OC)c(OC)c(OC)c1	?	?	?	?	16µM*	i
Cn1cc([N+](=O)[O-])c(C(=O)Nc2sc3c(c2C#N)CCC3)n1	?	?	?	3.7µM*	-5%	?
CCn1c2ccccc2c2cc(NC(=O)c3cc(OC)c(OC)c(OC)c3)ccc21	0.82µM*	0.82µM*	?	?	1.5µM*	0.58µM*
CC(C)Cn1cc(NC(=O)N2CCN(c3ccc(F)cc3)CC2)c2ccccc2c1=O	·	·	i	·	·	i
Cn1c(Cc2ccccc2)nnc1SCc1cc(=O)n2ccsc2n1	17%	-14%	i	-5%	14%	i
O=C(N/N=C\c1cccc([N+](=O)[O-])c1O)C1COc2ccccc2O1 (centres undefined)	?	?	i	-7%	?	i
Cc1cc(C)cc(NC(=O)c2cc(S(=O)(=O)N3CCC(C)CC3)cn2C)c1	·	·	i	·	·	i
CCOc1ccc(S(=O)(=O)N2CCN(C(=O)c3ccc(C)c(S(=O)(=O)N4CCOCC4)c3)CC2)cc1	-9%	3%	21µM*	9%	-10%	?
Cc1cccc(OCC(O)CN2CCc3ccccc3C2)c1 (centres undefined)	1%	-5%	i	2%	0%	i
COc1ccc(NC(=O)CN(C)S(=O)(=O)c2ccc(Cl)cc2)cn1	12%	-1%	i	-1%	15%	i
Cc1cccc(CSCCNC(=S)Nc2ccccc2)c1	-10%	0%	18µM*	17%	-11%	?
COc1ccccc1OCc1ccc(C(=O)Nc2ccncc2)o1	-9%	-14%	?	3%	?	23µM*
COc1ccc(N/C=C/C(=O)c2ccccc2)cc1	-24%	0%	i	2%	-21%	i

Source: PubChem
